The record followed here is PubChem BioAssay (NCI).

Test [1] is described as follows: NCI Yeast Anticancer Drug Screen. Data for the mec2-1 strain (AID 157). The settings on record: S. cerevisiae mec2-1 strain, hits give high values. Summed up:
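Compounds were applied to mec2-1 yeast cells. Their growth was then compared with that of vehicle-treated cultures to give growth inhibition.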

Test [2] is described as follows: NCI Yeast Anticancer Drug Screen. Data for the sgs1 mgt1 strain (AID 161).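 Also: 0% = growth of cultures given vehicle only.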 As to conditions: S. cerevisiae sgs1 mgt1 strain, hits give high values. Put shortly:
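Percent growth inhibition was derived by comparing compound-exposed mutant yeast with vehicle-exposed cultures. The strain carries alterations in DNA damage repair.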

Test [3] can be described thus: NCI Yeast Anticancer Drug Screen. Data for the cln2 rad14 strain (AID 165).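 Also: 0% = growth equal to vehicle treated cultures.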 As to conditions: S. cerevisiae cln2 rad14 strain, hits give high values. Summed up: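 Strain: cln2 rad14 yeast, altered in cell cycle control and DNA damage repair. Read-out: growth inhibition vs vehicle.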
Test [4] is described as follows: NCI Yeast Anticancer Drug Screen. Data for the bub3 strain (AID 167). As to conditions: S. cerevisiae bub3 mutant strain, hits give high values. Summed up:
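Readout: yeast growth inhibition, expressed relative to vehicle-only wells. The test organism is a mutant strain from a panel with lesions in DNA repair or checkpoint genes.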

The nature of test [5]: NCI Yeast Anticancer Drug Screen. Data for the mlh1 rad18 strain (AID 175). The settings on record: S. cerevisiae mlh1 rad18 strain growth inhibition, hits give high values. Put shortly: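 A repair-deficient yeast strain is exposed to test compound, and growth is scored relative to vehicle-treated controls.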
The nature of test [6]: NCI Yeast Anticancer Drug Screen. Data for the rad50 strain (AID 155).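 Also: 0% = growth of vehicle-only cultures of the same strain.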 As to conditions: S. cerevisiae rad50 strain growth inhibition, hits give high values. Summed up:
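Readout: growth inhibition relative to vehicle-treated cultures. Compound exposure was carried out in a genetically defined yeast strain deficient in DNA damage repair.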

Setting [7] is: at 5.0 µM (retest, dose inferred, filed as 0.5).
[8] abbreviates: at 50.0 µM (retest, dose inferred, filed as 5.0).

Where “and” joins values, the source holds several entries; their conditions need not be identical. Equal entries are not always repeated. Compounds without any hit were thinned out: in the full panel of roughly 79,000, 15% have a hit. Unmarked numbers belong to inactive results. Calls of active or inactive are those of the source. Rule as the data show it: active = growth inhibition above about 70%; inactive = the rest.

Turning to `CC(C)(c1cc(Br)c(O)c(Br)c1)c1cc(Br)c(O)c(Br)c1`, the growth inhibition is 82% (active) in test [1] (setting [7]); 99% (active) in test [1] (setting [8]); 90.7% (active) in test [1] (at 50.0 µM); 85% (active) in test [2] (setting [7]); 98% (active) in test [2] (setting [8]); 87.9% (active) in test [2] (at 50.0 µM). Further, the growth inhibition in test [3] (setting [7]) is 81% (active); in test [3] (setting [8]), 99% (active); in test [3] (at 50.0 µM) it was 89.5% (active); in test [4] (setting [7]) it was 88% (active); in test [4] (setting [8]) it was 98% (active); in test [4] (at 50.0 µM), 87.5% (active). Moreover, the values for the growth inhibition in test [5] (setting [7]), in test [5] (setting [8]) and in test [5] (at 50.0 µM) were 93% (active), 97% (active) and 87.5% (active), respectively.
In the case of `Cn1c(=S)c2[nH]c(SCCN3CCOCC3)nc2n(C)c1=O`, the growth inhibition in test [6] (setting [7]) is 18%; in test [6] (setting [8]), 81% (active); in test [6] (at 50.0 µM), 98.5% (active); in test [2] (setting [7]), 31%; in test [2] (setting [8]), 72% (active); in test [2] (at 50.0 µM), 99.4% (active). The growth inhibition was 3% in test [3] (setting [7]); 59% in test [3] (setting [8]); 61% in test [3] (at 50.0 µM); 30% in test [4] (setting [7]); 83% (active) in test [4] (setting [8]); 99% (active) in test [4] (at 50.0 µM). For the same compound, the growth inhibition was 15% in test [5] (setting [7]), 90% (active) in test [5] (setting [8]) and 98.7% (active) in test [5] (at 50.0 µM).
For `COc1cc(/C=C2\CCOC2=O)ccc1O`, the growth inhibition in test [6] (at 50.0 µM) was 1% and -1.15% and 3.7%; in test [1] (at 50.0 µM) it was -1.45% and 31.7% and 1.8%; in test [2] (at 50.0 µM), -7.55% and 1.8% and -18.2%; in test [3] (at 50.0 µM) it was -9.15% and 14.1% and -3.85%; in test [4] (at 50.0 µM), 3.6% and 13.2% and 9.3%; in test [5] (at 50.0 µM), -5.35% and -1.3% and -13.3%.
Consider `CNC(=O)NC(c1cc(OC)c(OC)c(OC)c1)c1cc2c(cc1O)OCO2` (stereo unspecified), for which the growth inhibition in test [6] (setting [7]) was -15%; in test [6] (setting [8]), -9%; in test [6] (at 50.0 µM) it was 17.2%; in test [2] (setting [7]), -14%; in test [2] (setting [8]) it was 5%; in test [2] (at 50.0 µM) it was -0.1%. In addition, the growth inhibition in test [3] (setting [7]) was -28%; in test [3] (setting [8]), -15%; in test [3] (at 50.0 µM) it was 23.6%; in test [4] (setting [7]), -16%; in test [4] (setting [8]), -4%; in test [4] (at 50.0 µM), -1.6%. Also, the growth inhibition in test [5] (setting [7]) is -19%; in test [5] (setting [8]) it was -5%; in test [5] (at 50.0 µM), 16.8%.
Take `CCNc1ncnc2c1ncn2Cc1ccco1`: the growth inhibition in test [1] (setting [7]) is -3%; in test [1] (setting [8]), 0%; in test [1] (at 50.0 µM), 1.4%; in test [2] (setting [7]), -7%; in test [2] (setting [8]), -3%; in test [2] (at 50.0 µM), 4.8%. The growth inhibition in test [3] (setting [7]) was 1%; in test [3] (setting [8]), -6%; in test [3] (at 50.0 µM), 71.3% (active); in test [4] (setting [7]) it was -2%; in test [4] (setting [8]), 1%; in test [4] (at 50.0 µM), -4.05%. Further, the growth inhibition was 1% in test [5] (setting [7]), 1% in test [5] (setting [8]) and -2% in test [5] (at 50.0 µM).
Turning to `O=C1OC(C(O)CO)C(O)=C1O` (stereo unspecified), the growth inhibition in test [6] (at 50.0 µM) is -17.1% and 7.7% and 12.5%; in test [1] (at 50.0 µM) it was -25.8% and 0.65% and -15.2%; in test [2] (at 50.0 µM), -4.15% and -7.6% and 14.5%; in test [3] (at 50.0 µM) it was -0.75% and -1.55% and 7.15%; in test [4] (at 50.0 µM), -1.7% and -0.25% and -0.3%; in test [5] (at 50.0 µM), 1.6% and 8.75% and 6.45%.
As to `O=C1NC(=O)/C(=C/c2ccc(S(=O)(=O)N/N=C\C(O)C(O)C(O)C(O)CO)cc2)N1` (stereo unspecified), the growth inhibition was 3.55% and -20.8% and 1.5% in test [6] (at 50.0 µM); -3.7% and 38.8% and 12.5% in test [1] (at 50.0 µM); -19.6% and 19.2% and -13.3% in test [2] (at 50.0 µM); 2.3% and 4.95% and 8.9% in test [3] (at 50.0 µM); -17.4% and -6.2% and 3.65% in test [4] (at 50.0 µM); 15.4% and 28.7% and 13.4% in test [5] (at 50.0 µM).
Take `O=C1C=CC(=O)c2c(O)c(N3CCC[C@@H]3CO)c(Cl)c(O)c21`: the growth inhibition was 30% in test [1] (setting [7]); 64% in test [1] (setting [8]); 41.5% in test [1] (at 50.0 µM); 25% in test [2] (setting [7]); 52% in test [2] (setting [8]); 51.2% in test [2] (at 50.0 µM). The growth inhibition in test [3] (setting [7]) is 19%; in test [3] (setting [8]) it was 36%; in test [3] (at 50.0 µM), 30.2%; in test [4] (setting [7]), 21%; in test [4] (setting [8]), 29%; in test [4] (at 50.0 µM), 72.2% (active). The growth inhibition in test [5] (setting [7]) was 26%; in test [5] (setting [8]) it was 71% (active); in test [5] (at 50.0 µM), 4.25%.
With `COC1OC(CO)C(O)C(O)C1O` (stereo unspecified), the growth inhibition was -6.55% and -5.05% and -29.2% in test [6] (at 50.0 µM); -5.2% and 1.65% and -23.1% in test [1] (at 50.0 µM); -4.3% and -4.25% and -9.9% in test [2] (at 50.0 µM); 16.9% and -53.9% and -37.4% in test [3] (at 50.0 µM); -12.3% and 5.7% and -2.25% in test [4] (at 50.0 µM); 0.8% and 7.3% and -8.25% in test [5] (at 50.0 µM).
For the compound `CC(=O)NNc1nc(C)c(C(=O)NNC(=O)C(=O)Nc2c(C)cccc2C(C)C)s1`, the growth inhibition in test [6] (setting [7]) was 3%; in test [6] (setting [8]), 85% (active); in test [6] (at 50.0 µM), 43.1%; in test [2] (setting [7]), 6%; in test [2] (setting [8]), 89% (active); in test [2] (at 50.0 µM), 47%. Also, the growth inhibition in test [3] (setting [7]) is 0%; in test [3] (setting [8]) it was 49%; in test [3] (at 50.0 µM), 9%; in test [4] (setting [7]) it was 4%; in test [4] (setting [8]), 87% (active); in test [4] (at 50.0 µM), 37.5%. The growth inhibition in test [5] (setting [7]) was -4%; in test [5] (setting [8]), 74% (active); in test [5] (at 50.0 µM), 44.1%.
`CCN(CC)C(=S)N/N=C/c1cc(OC)ccc1O`: the growth inhibition is -15% in test [6] (setting [7]); 65% in test [6] (setting [8]); 69.9% in test [6] (at 50.0 µM); -33% in test [2] (setting [7]); 95% (active) in test [2] (setting [8]); 62.4% in test [2] (at 50.0 µM). Moreover, the growth inhibition in test [3] (setting [7]) was -6%; in test [3] (setting [8]), 62%; in test [3] (at 50.0 µM) it was 53.5%; in test [4] (setting [7]), -38%; in test [4] (setting [8]) it was 84% (active); in test [4] (at 50.0 µM), 61.5%. Also, the growth inhibition is -30% in test [5] (setting [7]), 78% (active) in test [5] (setting [8]) and 26.6% in test [5] (at 50.0 µM).
Consider `CN1c2ccccc2Sc2c1n[nH]c2-c1ccccc1`, for which the growth inhibition in test [6] (setting [7]) was -1%; in test [6] (setting [8]), 64%; in test [1] (setting [7]) it was -3%; in test [1] (setting [8]) it was 79% (active); in test [1] (at 50.0 µM) it was 96.1% (active); in test [2] (setting [7]) it was 0%. For the same compound, the growth inhibition is 79% (active) in test [2] (setting [8]); 98.8% (active) in test [2] (at 50.0 µM); 2% in test [3] (setting [7]); 68% in test [3] (setting [8]); 98% (active) in test [3] (at 50.0 µM); -1% in test [4] (setting [7]). Also, the growth inhibition in test [4] (setting [8]) is 95% (active); in test [4] (at 50.0 µM) it was 99% (active); in test [5] (setting [7]), -4%; in test [5] (setting [8]), 91% (active); in test [5] (at 50.0 µM) it was 98.8% (active).
With `CC(=O)OC12CCC3C4CC=C5CC(O)CCC5(C)C4C(=O)C3C1(C)N1CC(C)CC(O)C1C2C` (stereo unspecified), the growth inhibition was 7% in test [6] (setting [7]); 40% in test [6] (setting [8]); 74.5% (active) in test [6] (at 50.0 µM); 5% in test [2] (setting [7]); 68% in test [2] (setting [8]); 62.2% in test [2] (at 50.0 µM). Moreover, the growth inhibition was 18% in test [3] (setting [7]); 62% in test [3] (setting [8]); 56.9% in test [3] (at 50.0 µM); 16% in test [4] (setting [7]); 74% (active) in test [4] (setting [8]); 64.2% in test [4] (at 50.0 µM). The results for the growth inhibition in test [5] (setting [7]), in test [5] (setting [8]) and in test [5] (at 50.0 µM) were -23%, 59% and 47%, respectively.
